# Source: PubChem BioAssay (NCI)
# Compounds without any hit were thinned out: in the full panel of roughly 79,000, 15% have a hit. Unmarked numbers belong to inactive results. Activity calls are given as the source filed them. Cut-off read from the data, not from the text of the source: active = growth inhibition above about 70%; inactive = the rest.
# Assay: NCI Yeast Anticancer Drug Screen. Data for the sgs1 mgt1 strain (AID 161);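 note: 0% = growth of cultures given vehicle only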
# Conditions: S. cerevisiae sgs1 mgt1 strain, at 50.0 µM, stronger effect = higher value
# Outline: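 Read-out: growth inhibition vs vehicle controls. Cells: mutant yeast strain deficient in DNA damage repair.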
row,SMILES,growth inhibition
1,O=S(=O)(Oc1ccc(OS(=O)(=O)c2ccccc2)cc1)c1ccccc1,-0.3%
2,Nc1cccc2c1C(=O)OC2=O,-10.2%
3,CCC(C(=O)c1ccccc1)c1cccc2c1N(C(C)=O)CC2 (stereo not given),-7.5%
4,COc1ccc(OC)c(NC(=O)c2ccc(Cl)c(Cl)c2)c1,5.45%
5,CCCCCCCCCCCCCCCCS(=O)(=O)N/N=c1\cc(-c2ccccc2Cl)c2ccccc2n1C,1.95%
6,C=CC1CC(NC(=O)OC)C(=O)O1 (stereo not given),8.45%
7,CC1(C)C(CC(=O)O)CC1C(=O)O (stereo not given),-27.4%
8,Cc1cc(N)ccc1N=Nc1ccc(S(=O)(=O)CCOS(=O)(=O)O)cc1,-6.8%
9,Oc1ccc(C2SCc3nc4ccccc4n32)cc1 (stereo not given),-35.9%
10,C/C(N)=C\c1nc(=O)ccs1,2.35%
11,C#[N+]CCOP(=O)(OCC1OC(n2cc(C)c(=O)[nH]c2=O)CC1N=[N+]=[N-])O[C@H]1CC[C@@]2(C)C(=CC[C@H]3[C@@H]4CC[C@H](C(C)/C=C/C(CC)C(C)C)[C@@]4(C)CC[C@@H]32)C1 (stereo not given in full),-23.1%
12,O=C(O)c1ccc(O)cc1,-0.9%
13,O=C1c2cccc3c([N+](=O)[O-])ccc(c23)C(=O)N1CC1CCCO1 (stereo not given),87.1% (active)
14,COC(=O)C(C(C)C(C)[N+](=O)[O-])=P(c1ccccc1)(c1ccccc1)c1ccccc1 (stereo not given),29.5%
15,CC(=O)OC(C)C1CCCC1OC(C)=O (stereo not given),-9.95%
16,O=Cc1ccnc2c(Cl)cccc12,-1.1%
17,CCOC(=O)c1ccc(NC(=S)NC(=O)c2cccc([N+](=O)[O-])c2)cc1,16.1%
18,CCN(CC)S(=O)(=O)Nc1c(C)n(C)n(-c2ccccc2)c1=O,-4.05%
19,Cc1cc(S(=O)(=O)Nc2n[nH]c(Nc3ccccc3)n2)c(S)cc1Cl,-13.8%
20,N#CC(C#N)=NNc1ccc2cn[nH]c2c1,2.7%

row,SMILES,growth inhibition
1,COC(=O)C1CCC(/C(C#N)=C2/CCC(C(=O)OC)[N-]2)=N1.COC(=O)C1CCC(/C(C#N)=C2/CCC(C(=O)OC)[N-]2)=N1.[Cu+2] (stereo not given),3.5%
2,CCOC(=O)CN1C(=O)C(=O)N(c2ccc(OC)c3ccccc23)C1=O,-54.7%
3,CCOC(=O)COC(=O)C1C(C(N)=O)N(CC(=O)OCC)CCN1CC(=O)OCC (stereo not given),-7.9%
4,Cc1nc(=S)[nH][nH]1,6.15%
5,CNC(=O)OCc1nc(SSC(C)(C)C)n(C)c1COC(=O)NC,20.3%
6,COc1cccc2c1C(=O)C1(O)CCCCC21 (stereo not given),-65.3%
7,CC1(C)C(O)C(C)(C)C1O (stereo not given),7.8%
8,CCNC1=C(Cl)C(=O)c2ccccc2C1=O,12.2%
9,Cc1sc2ccnc(C)c2c1S(=O)(=O)O,-9.95%
10,COC(=O)c1ccc(/C=C(\c2ccc([N+](=O)[O-])o2)S(=O)(=O)c2ccc(NC(C)=O)cc2)o1,90.8% (active)
11,CC(=O)Nc1ccc(S(=O)(=O)Oc2noc3ccccc23)cc1,16.2%
12,CC(C)(S(=O)(=O)Oc1ccccc1)S(=O)(=O)Oc1ccccc1,-15.4%
13,CC(=O)Nc1cc(C)c(C)cc1[N+](=O)[O-],-9.45%
14,CCNC(=O)NC(=O)C(C)(C)Oc1ccc(Cl)cc1,7.4%
15,C=C1CC[N+]2(CCCCCC)CCCC12 (stereo not given),11.3%
16,COc1cc2c(cc1OC)C(C#N)(C(c1ccccc1)c1ccccc1)N(C(=O)c1ccccc1)C=C2 (stereo not given),1.35%
17,O=C(O)c1ccc2c(c1)CC1(C2)Cc2ccccc2C1=O (stereo not given),-8.2%
18,Cc1cnn(-c2ccccc2)[n+]1[O-],9.5%
19,O=C(c1ccc(O)cc1)C1N=NCC1c1ccccc1 (stereo not given),-11.8%
20,CC1=CC(=O)C(CN(C)C)(CN(C)C)C(C)(C)C1,7.65%
